Values joined by “and” are separate entries in the source; they are usually repeats but may differ in a detail not shown here. Equal entries are not always repeated. Compounds without any hit were thinned out: in the full panel of roughly 83,000, 20% have a hit.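 48-hour exposure, single concentration, 96-well plates; percent growth endpoint where 0 means no net growth. Active: below 10.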 Active and inactive are the calls of the source.

In the assay the test system is MDA-MB-468 breast. Kind of assay: NCI-60 one-dose screen, 48 h (100 = growth as untreated, 0 = no growth, -100 = all killed). Conditions: 10 µM unless noted.
Take `COCCn1cc(-c2csc(-c3c[nH]c4ccc(F)cc34)n2)c2cccnc21`: the growth is -6.83% (active).
Regarding `O=C(CCNNC(=O)c1ccncc1)NCc1ccccc1`, the growth was 75% (inactive).
In the case of `COC(=O)/C(=C\c1ccc(OC)cc1)C(=O)N1c2ccccc2Sc2ccccc21`, the growth is 76.1% (inactive).
The value for `COc1ccc(Cl)cc1NC(=O)c1cc2c(n1C)-c1nc(NC(=O)C(C)C)sc1CC2` was 88.5% (inactive).
The value for `C=C(C=O)[C@@H]1CC[C@]2(C(=O)O)CC[C@]3(C)C(CC[C@@H]4[C@@](C)(CCC#N)[C@H](C(=C)C=O)CC[C@]43C)[C@@H]12` (some centres not stated) was 79.8% (inactive).
The value for `CC(C)C[C@H](NC(=O)[C@H](Cc1ccccc1)n1ccc(N2CCCCC2)cc1=O)B(O)O` was -24.1% (active); that for `COc1ccc(/C(=C2\O[C@@H]([C@H]3COC(C)(C)O3)[C@H]3OC(C)(C)O[C@@H]23)c2cc(OC)c(OC)c(OC)c2)cc1O` was 96.4% (inactive).
`Nc1ncc(C#Cc2cncc(NC(=O)c3cccc(C(F)(F)F)c3)c2)c2cccnc12`: the growth is 92.5% (inactive).
The value for `COc1cccc(NC(=O)c2cccc(C3CCc4c(cc(OC)c(OC)c4OC)O3)c2)c1` (configuration not stated) was 71.5% (inactive); that for `O=C1/C(=C/c2ccc(Cl)c(Cl)c2)CN(C(=O)CCN2CCC(=NO)CC2)C/C1=C\c1ccc(Cl)c(Cl)c1` was -72.3% (active); that for `O=C1/C(=C/c2ccccn2)SC(=S)N1N1CCOCC1` was 101% (inactive).
The value for `C/C=C/C/C=C/[C@H](C)C[C@H](O)[C@@H]1C[C@@H]2O[C@H]2/C=C/[C@H](O)[C@@H](O)/C=C/C[C@H](C)CC(=O)O1` was 99.5% (inactive); that for `COc1ccc(C2=NN(C(C)=O)C(c3cccc(Nc4ccnc5cc(Cl)ccc45)c3)C2)cc1` (configuration not stated) was 38.9% (inactive); that for `CS(=O)/C(C#N)=C\C=C\c1cccc(Cl)c1` (configuration not stated) was 3.26% (active).
The value for `CC(=O)/C(=C/c1ccc(-c2ccccc2)cc1)C(=O)c1ccccc1` was 92.2% (inactive); that for `O=C(/C=C/C12c3ccccc3C(c3ccccc31)C1C(=O)N(c3ccccc3)C(=O)C12)c1ccccc1` (configuration not stated) was 1.31% (active).
Regarding `COc1cc(-c2ccc3cc(OC)c(OC)c(OC)c3c2)cc(OC)c1OC`, the growth was 31.6% (inactive).
The value for `Cc1cc(C)c(-c2c(O)c(Br)c(-c3c(C)cc(C)c(Br)c3C)c(O)c2Br)c(C)c1Br` was 48.9% (inactive); that for `CC(Nc1c(C#N)cnc2ccc(-c3cncc(-c4n[nH]c(=O)o4)c3)cc12)c1ccccc1` (configuration not stated) was -41.7% (active); that for `O=C(OCc1ccccc1)c1ccccc1` was 95% (inactive) and 74.9% (inactive).
For the compound `CCN(CC)c1ccc(NC(C(=O)c2ccccc2)c2ccccc2)cc1` (configuration not stated), the growth was 1.41% (active).
The value for `CCNC(=O)Oc1ccc(/C(=C(/C)c2ccc(OC)cc2)c2ccc(OCCN3CCCCCC3)cc2)cc1` was 38.3% (inactive).
The value for `NC(=O)CCC(C(=O)O)N1C(=O)c2ccc(O)cc2C1=O` (configuration not stated) was 109% (inactive); that for `O=C(CNc1nc(-c2cccc([N+](=O)[O-])c2)cs1)Nc1cccc(Cl)c1` was 98% (inactive).
Take `O=C(CCl)Nc1ccc(NC(=O)c2cc(Cl)ccc2O)c(Cl)c1`: the growth was 79.7% (inactive).
As for `CCOC(=O)c1sc(-c2ccc(OS(=O)(=O)c3ccc(C(C)(C)C)cc3)c(C=O)c2)nc1C`, the growth is 1.65% (active).
The value for `O=C1C=Cc2ccccc2/C1=C/c1[nH]c(=O)[nH]c1O` was 41.5% (inactive); that for `NC(N)=N/N=C\c1cccc(OCc2ccccc2)c1` was 19.1% (inactive); that for `COC(=O)c1c[n+]([O-])ccc1OC` was 106% (inactive).
The value for `O[C@@H]1CO[C@H]2[C@@H]1OC[C@@H]2O` was 96.3% (inactive).
The value for `COc1ccc(C2C3=C(COC3=O)N(CCO)c3cc4c(cc32)OCCO4)cc1` (configuration not stated) was 32.9% (inactive).
In the case of `O=C(CCl)N(C1CCCCC1)C1CCCCC1`, the growth is 91.5% (inactive).
The value for `O=C(Nc1ccc(F)cc1)c1ccccc1` was 98.3% (inactive); that for `COc1cccc(-c2nn(-c3ccccc3)cc2-c2ccnc(NCCCNC(=O)c3ccc(F)cc3)c2)c1` was 13.7% (inactive); that for `COc1ccc(C2C=C(c3ccc(OC)c(OC)c3)N=C3SC=CN32)c(Br)c1` (configuration not stated) was 54.5% (inactive).
The value for `O=C(Nn1c2c(sc1=NCc1ccccc1)C(=O)c1ccccc1C2=O)c1cc2ccc1CCc1ccc(cc1)CC2` was 80% (inactive); that for `Cc1cc2c(-c3nc4ccccn4c3Nc3cccc4ccccc34)c(O)c(O)cc2c(O)c1-c1c(C)cc2c(-c3nc4ccccn4c3Nc3cccc4ccccc34)c(O)c(O)cc2c1O` was 17.4% (inactive).
